Records with an inconclusive call do not appear. Activity calls are given as the source filed them. Unless noted, calls come from the whole dose curve.
Legend:
[1] = Nuclear factor erythroid 2-related factor 2/antioxidant responsive element (Nrf2/ARE) small molecule agonists: qHTS cell viability counter screen in human keratinocytes (AID 1919968; active = well fitted curve in the direction sought with a large enough effect in the repeat runs; an effect the other way counts as inactive or inconclusive; note: nearly all actives have a fitted effect of over 55% in size)
Procedure, shortened: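 Cytotoxicity was multiplexed with the Nrf2/ARE luciferase assay in the same wells. Stably transfected HaCaT keratinocytes were treated with test compounds for 23 h at 37 C. Cell viability was then measured by CellTiter-Fluor fluorescence.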

[2] = Nuclear factor erythroid 2-related factor 2/antioxidant responsive element (Nrf2/ARE) small molecule agonists: luciferase reporter gene qHTS assay in human keratinocytes (AID 1919969); note: nearly all actives have a fitted effect of over 35% in size
[3] = target: Gonadotropin-releasing hormone receptor (Homo sapiens) (UniProt P30968); test: Human gonadotropin-releasing hormone receptor (GnRHR) small molecule agonists, calcium flux assay in GnRHR-HEK293 cells (AID 1920063); note: nearly all actives have a fitted effect of over 35% in size
Procedure, shortened: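 Agonist activity was measured as intracellular calcium flux in HEK293 cells engineered to stably express human GnRHR. After dye loading for 1 hour at 37 C, compounds in DMSO were added and fluorescence was followed for 3 minutes.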

[4] = target: KiSS-1 receptor (Homo sapiens) (UniProt Q969F8); test: Human kisspeptin (KISS1R) small molecule agonists, calcium flux assay in KISS1R-HEK293 cells (AID 1920064; active = well fitted curve in the direction sought with a large enough effect in the repeat runs; an effect the other way counts as inactive or inconclusive)
Procedure, shortened: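 Agonist activity is monitored as intracellular calcium rise in engineered HEK293 cells carrying human KISS1R. Cells are dye-loaded for 1 h at 37 C before compound addition, and fluorescence is recorded for 3 min.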

[5] = G protein-coupled receptor (GPCR) small molecule agonists, calcium flux assay: HEK293 wild type cell line counter screen (AID 1920065)
Procedure, shortened: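 Seed cells, incubate 18 h (37 C, 5% CO2); add calcium dye, 1 h at 37 C; pin-transfer compounds, ATP control or DMSO; read fluorescence 480/540 nm each second for 3 min.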

[6] = p53 small molecule agonists, cell-based qHTS assay with human liver microsomes (AID 1963577);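 note: p53 response element beta-lactamase reporter cells with liver microsomes plus NADPH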
Procedure, shortened: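 Metabolically competent format: test substances, human liver microsomes and NADPH (both 0.5 mg/mL final) incubated with p53RE-bla cells 16 h at 37 C. Beta-lactamase reporter signal then quantified by fluorescence.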

[7] = p53 small molecule agonists, cell-based qHTS assay with rat liver microsomes (AID 1963578)
Procedure, shortened: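 Each plate received p53RE-bla cells, then compound, then rat liver microsomes and NADPH (both 0.5 mg/mL final). Plates were held 16 h at 37 C, and beta-lactamase activity was detected with LiveBLAzer over 2 h.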

[8] = p53 small molecule agonists, cell-based qHTS assay with human liver microsomes: qHTS cell viability counter screen (AID 1963579); note: nearly all actives have a fitted effect of over 45% in size
Procedure, shortened: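 Tox21 library compounds, delivered from DMSO stocks, were tested on p53RE-bla cells together with 0.5 mg/mL human liver microsomes and 0.5 mg/mL NADPH (final) over 16 h at 37 C; CellTiter-Glo luminescence served as the cytotoxicity measure.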

[9] = p53 small molecule agonists, cell-based qHTS assay with rat liver microsomes: qHTS cell viability counter screen (AID 1963580); note: nearly all actives have a fitted effect of over 45% in size
Procedure, shortened: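 Cytotoxicity counter screen: intracellular ATP measured by CellTiter-Glo luminescence in the same wells as the beta-lactamase reporter read, on HCT-116 p53RE-bla cells exposed 16 h at 37 C to compounds with rat liver microsomes and NADPH, each 0.5 mg/mL final.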

[10] = p53 small molecule agonists, cell-based qHTS assay: qHTS cell viability counter screen (AID 1963581); note: nearly all actives have a fitted effect of over 45% in size
Procedure, shortened: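 Viability was counter-screened in parallel with the p53 agonist reporter by measuring intracellular ATP luminescence in the same HCT-116 p53RE-bla wells after 16 h compound treatment at 37 C.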

[11] = target: 5-hydroxytryptamine receptor 2A (Homo sapiens) (UniProt P28223); test: 5-hydroxytryptamine receptor 2A (HTR2A) small molecule antagonists, cell-based qHTS assay (AID 1963586); note: nearly all actives have a fitted effect of over 45% in size
Procedure, shortened: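 CHO cells stably expressing human HTR2A were plated for 18 h at 37 C, then loaded with calcium dye for 1 h. Compounds were preincubated 5 min at room temperature before DOI (4 nM solution) was added. Kinetic fluorescence was read for 3 min.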

[12] = target: 5-hydroxytryptamine receptor 2A (Homo sapiens) (UniProt P28223); test: 5-hydroxytryptamine receptor 2A (HTR2A) small molecule agonists, cell-based qHTS assay (AID 1963587); note: nearly all actives have a fitted effect of over 30% in size
Procedure, shortened: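 CHO cells stably expressing human HTR2A, plated 18 h, loaded with calcium dye 1 h at 37 C. Agonist mode: compounds added and intracellular calcium fluorescence recorded kinetically for 2 min at 1 sec intervals.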

[13] = target: Muscarinic acetylcholine receptor M1 (Homo sapiens) (UniProt P11229); test: Cholinergic receptor muscarinic 1 (CHRM1) small molecule antagonists, cell-based qHTS assay (AID 1963588); note: nearly all actives have a fitted effect of over 40% in size
Procedure, shortened: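 Compounds were tested at 15 concentrations in three independent runs. Dye-loaded CHRM1-CHO cells were exposed 5 min at room temperature before stimulation by acetylcholine added at 50nM. Intracellular calcium was read kinetically on FDSS for 3 min.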

[14] = cAMP Responsive Elements (CRE) small molecule agonists, cell-based qHTS assay (AID 1963590)
Procedure, shortened: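 Cells carrying a CRE-driven beta-lactamase reporter (HEK 293T) are seeded, incubated overnight (18 h), and treated with test compounds for 3 h at 37 C; reporter activity is then detected with a FRET substrate after 2 h at room temperature.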

[15] = cAMP Responsive Elements (CRE) small molecule antagonists, cell-based qHTS assay (AID 1963591; active = well fitted inhibition curve with a large enough effect in the signal ratio in the repeat runs, not every such curve was filed as active; the % refers to the signal ratio)
Procedure, shortened: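 Cells (CRE-bla HEK 293T, DMEM with 10% dialyzed FBS and 25 mM HEPES) are seeded and incubated 18 h. Compounds are added with NKH477 agonist at 0.25 uM final for 3 h, then FRET substrate for 2 h.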

[16] = target: Beta-2 adrenergic receptor (Homo sapiens) (UniProt P07550); test: Adrenergic beta2 receptor (ADRB2) small molecule antagonists, cell-based qHTS assay (AID 1963592); note: series mostly up to about 92 µM; nearly all actives have a fitted effect of over 50% in size
Procedure, shortened: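 Assay format: CHO-ADRB2 cells, 18-20hr seeding at 37C/5% CO2, then compound plus 1nM isoproterenol agonist mix for 0.5hr RT. Homogeneous time-resolved fluorescence cAMP detection after 1hr, expressed as 665/615 nm ratio.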

[17] = target: D(2) dopamine receptor (Homo sapiens) (UniProt P14416); test: Dopamine D2 receptor (DRD2) small molecule agonists, cell-based qHTS assay (AID 1963594); note: nearly all actives have a fitted effect of over 35% in size
Procedure, shortened: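 HEK293 cells stably expressing human DRD2, pre-treated with PDE inhibitor Ro20-1724 (0.1 mM final) and compound 10 min at room temperature, then stimulated with NKH477 (200nM […]) for 30 min. cAMP read by HTRF (665/620 nm).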

[18] = target: D(2) dopamine receptor (Homo sapiens) (UniProt P14416); test: Dopamine D2 receptor (DRD2) small molecule antagonists, cell-based qHTS assay (AID 1963595; active = well fitted inhibition curve with a large enough effect in the signal ratio in the repeat runs, with a control signal flat; the % refers to the signal ratio)
Procedure, shortened: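 HEK293 cells stably expressing DRD2 were preincubated with 0.1 mM Ro20-1724, then with compound for 10 min at room temperature. Cells were stimulated with 200 nM NKH477 plus 12 nM quinpirole for 30 min, and cAMP was read by HTRF.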

[19] = p53 small molecule agonists, cell-based qHTS assay (AID 1963582; active = well fitted activation curve with a large enough effect in the signal ratio in the repeat runs, not every such curve was filed as active; the % refers to the signal ratio)
Procedure, shortened: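 Cells carrying a p53-responsive bla reporter are treated with test compounds for 16 h at 37 C; beta-lactamase activity is then detected with LiveBLAzer B/G FRET substrate after 2 h at room temperature.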

[20] = target: Muscarinic acetylcholine receptor M1 (Homo sapiens) (UniProt P11229); test: Cholinergic receptor muscarinic 1 (CHRM1) small molecule agonists, cell-based qHTS assay (AID 1963589); note: nearly all actives have a fitted effect of over 35% in size
Procedure, shortened: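 Cells were plated and incubated 18 h at 37 C/5% CO2, loaded with calcium dye for 1 h at 37 C, then treated with compounds in DMSO. Fluorescence was recorded kinetically at 1 sec intervals.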

Measured: Potency

D(2) dopamine receptor (Homo sapiens), sequence (P14416 whole entry, looked up): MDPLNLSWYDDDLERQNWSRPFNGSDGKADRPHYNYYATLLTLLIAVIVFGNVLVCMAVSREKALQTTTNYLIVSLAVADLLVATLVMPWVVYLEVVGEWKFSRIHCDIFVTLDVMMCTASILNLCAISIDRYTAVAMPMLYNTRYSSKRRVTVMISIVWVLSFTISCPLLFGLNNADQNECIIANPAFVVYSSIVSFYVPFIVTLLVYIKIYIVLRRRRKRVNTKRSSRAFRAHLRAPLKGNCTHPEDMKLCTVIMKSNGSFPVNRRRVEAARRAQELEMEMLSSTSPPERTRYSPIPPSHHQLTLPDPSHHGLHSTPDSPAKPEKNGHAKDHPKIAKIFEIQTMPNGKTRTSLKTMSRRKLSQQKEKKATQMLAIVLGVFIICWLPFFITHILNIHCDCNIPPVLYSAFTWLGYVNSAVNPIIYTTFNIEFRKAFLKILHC
5-hydroxytryptamine receptor 2A (Homo sapiens), sequence (P28223 whole entry, looked up): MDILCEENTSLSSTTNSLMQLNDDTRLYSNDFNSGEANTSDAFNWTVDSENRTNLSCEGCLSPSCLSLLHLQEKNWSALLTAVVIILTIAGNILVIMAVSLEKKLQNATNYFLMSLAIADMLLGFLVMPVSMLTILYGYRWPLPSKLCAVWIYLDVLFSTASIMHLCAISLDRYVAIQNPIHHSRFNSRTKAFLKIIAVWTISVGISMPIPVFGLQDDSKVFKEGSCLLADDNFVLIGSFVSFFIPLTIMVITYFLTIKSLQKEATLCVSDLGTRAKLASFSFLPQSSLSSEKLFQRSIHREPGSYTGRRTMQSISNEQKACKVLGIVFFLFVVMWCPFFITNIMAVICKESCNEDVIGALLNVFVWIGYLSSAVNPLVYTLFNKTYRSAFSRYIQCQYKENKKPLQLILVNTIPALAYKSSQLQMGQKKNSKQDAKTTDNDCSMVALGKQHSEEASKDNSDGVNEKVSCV
Gonadotropin-releasing hormone receptor (Homo sapiens), sequence (P30968 whole entry, looked up): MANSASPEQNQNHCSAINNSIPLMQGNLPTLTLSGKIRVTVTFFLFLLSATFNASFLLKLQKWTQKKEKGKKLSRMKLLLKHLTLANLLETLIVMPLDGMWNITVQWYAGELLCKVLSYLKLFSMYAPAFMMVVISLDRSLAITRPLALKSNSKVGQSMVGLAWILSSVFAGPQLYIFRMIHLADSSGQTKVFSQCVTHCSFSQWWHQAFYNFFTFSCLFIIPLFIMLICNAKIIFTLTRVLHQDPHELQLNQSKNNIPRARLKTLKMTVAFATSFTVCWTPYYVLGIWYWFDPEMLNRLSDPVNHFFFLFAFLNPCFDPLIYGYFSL
Beta-2 adrenergic receptor (Homo sapiens), sequence (P07550 whole entry, looked up): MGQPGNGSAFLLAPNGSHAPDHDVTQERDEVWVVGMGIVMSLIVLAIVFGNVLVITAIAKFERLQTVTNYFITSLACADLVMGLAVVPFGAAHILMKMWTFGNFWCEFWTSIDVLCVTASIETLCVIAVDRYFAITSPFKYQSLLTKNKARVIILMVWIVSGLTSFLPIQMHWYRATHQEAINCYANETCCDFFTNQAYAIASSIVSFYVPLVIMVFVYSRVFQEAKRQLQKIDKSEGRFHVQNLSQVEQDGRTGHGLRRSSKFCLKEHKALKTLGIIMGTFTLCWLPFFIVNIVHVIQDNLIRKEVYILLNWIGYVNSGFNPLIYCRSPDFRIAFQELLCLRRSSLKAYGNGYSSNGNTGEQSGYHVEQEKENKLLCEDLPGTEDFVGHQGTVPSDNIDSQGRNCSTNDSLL
Muscarinic acetylcholine receptor M1 (Homo sapiens), sequence (P11229 whole entry, looked up): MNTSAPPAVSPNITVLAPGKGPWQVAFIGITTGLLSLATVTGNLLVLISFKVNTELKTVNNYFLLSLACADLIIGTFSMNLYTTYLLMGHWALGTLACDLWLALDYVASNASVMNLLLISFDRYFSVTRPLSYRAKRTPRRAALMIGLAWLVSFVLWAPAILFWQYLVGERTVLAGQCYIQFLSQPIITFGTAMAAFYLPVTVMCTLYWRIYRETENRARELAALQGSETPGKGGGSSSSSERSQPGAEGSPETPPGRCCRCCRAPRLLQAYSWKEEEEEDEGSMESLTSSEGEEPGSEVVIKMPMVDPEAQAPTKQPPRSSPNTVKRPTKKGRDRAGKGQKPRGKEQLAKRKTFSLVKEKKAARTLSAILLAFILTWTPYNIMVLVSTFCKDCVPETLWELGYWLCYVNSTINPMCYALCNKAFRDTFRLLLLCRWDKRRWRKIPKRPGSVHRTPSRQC
KiSS-1 receptor (Homo sapiens), sequence (Q969F8 whole entry, looked up): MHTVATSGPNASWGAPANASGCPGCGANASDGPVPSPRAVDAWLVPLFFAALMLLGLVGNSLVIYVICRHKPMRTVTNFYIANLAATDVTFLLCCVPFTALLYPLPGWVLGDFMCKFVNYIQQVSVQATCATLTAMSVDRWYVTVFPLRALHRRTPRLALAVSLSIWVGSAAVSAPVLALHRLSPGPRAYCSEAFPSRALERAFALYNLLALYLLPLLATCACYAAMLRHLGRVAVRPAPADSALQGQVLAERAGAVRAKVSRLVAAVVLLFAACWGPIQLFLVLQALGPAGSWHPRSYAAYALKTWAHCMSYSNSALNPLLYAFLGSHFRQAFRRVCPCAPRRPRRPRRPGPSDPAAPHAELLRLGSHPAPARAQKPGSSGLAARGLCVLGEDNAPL

O=P(Cl)(Cl)Cl
not listed: [19] | [20]
inactive: all other assays above

CC(C)C1(C)N=C(c2ncccc2C(=O)O)NC1=O (stereo unspecified)
not listed: [10] | [18]
inactive: all other assays above

c1ccc2c(c1)CCCC2
not listed: [10] | [11] | [16]
inactive: all other assays above

C#CC(C)(C)NC(=O)c1cc(Cl)cc(Cl)c1
not listed: [10]
inactive: all other assays above

CC(C=O)Cc1ccc2c(c1)OCO2 (stereo unspecified)
not listed: [19] | [20]
inactive: all other assays above

CC(C)NC(C)C
not listed: [10]
inactive: all other assays above

CC(C)(C)C(=O)Cl
not listed: [17] | [19] | [20]
inactive: all other assays above
